# Shown are actives, neighbours in structure and some others; about 1% of the full set was active somewhere.
# MazEF act: activators of E. coli MazEF toxin-antitoxin RNase, primary screen, biochemical, fluorescence, uHTS; actives 0.32% (n = 350,000); AID 504720, 2011; FAM/BHQ RNA-DNA oligo cleavage fluorescence, 5 h; activation, % at 20 µM; in the data active = activation above about 50%
# Target sequence (P0AE70 whole entry, looked up): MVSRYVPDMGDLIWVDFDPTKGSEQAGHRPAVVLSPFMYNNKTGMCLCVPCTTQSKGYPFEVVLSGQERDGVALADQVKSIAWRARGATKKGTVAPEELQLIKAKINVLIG
# FadD28 FP inh: inhibitors of FadD28 bisubstrate probe binding, primary screen, biochemical, fluorescence polarization, single point; inhibition, % at 12.5 µM; AID 588549, 2011; actives 0.22% (n = 360,000); in the data active = inhibition above about 8.5%, passing the limit was not always enough
# BioA inh-1: M. tuberculosis BioA enzyme inhibitors, primary screen, biochemical, plate reader, single point, HTS | 7,8-diaminopelargonic acid synthase BioA (Mycobacterium tuberculosis) | purified M. tuberculosis BioA enzyme | actives 0.096% (n = 360,000) | inhibition, % at 9.99 µM; in the data active = inhibition above about 40%
# TcdB GH inh: TcdB glycohydrolase inhibitors, primary screen, biochemical, single point, plate reader | Toxin B (Clostridioides difficile), P18177 | TcdB glycohydrolase enzymatic assay | inhibition, % at 9.99 µM | actives 0.24% (n = 350,000); in the data active = inhibition above about 10%
# Yp Topo-I inh: Yersinia pestis topoisomerase I inhibitors, primary screen, biochemical, cleavage product accumulation, plate reader, single point. Y. pestis Topo-I cleavage product accumulation. activity, % at 10 µM. actives 0.064% (n = 360,000); in the data active = activity above about 50%, passing the limit was not always enough
# VHR inh abs: VHR1 phosphatase inhibitors, primary screen, biochemical, absorbance, uHTS | Dual specificity protein phosphatase 3 (Homo sapiens), P51452 | recombinant VHR phosphatase, pNPP absorbance | inhibition, % at 13.3 µM | actives 0.52% (n = 290,000) | AID 1654, 2009; in the data active = inhibition above about 50%
# Target sequence (P51452 whole entry, looked up): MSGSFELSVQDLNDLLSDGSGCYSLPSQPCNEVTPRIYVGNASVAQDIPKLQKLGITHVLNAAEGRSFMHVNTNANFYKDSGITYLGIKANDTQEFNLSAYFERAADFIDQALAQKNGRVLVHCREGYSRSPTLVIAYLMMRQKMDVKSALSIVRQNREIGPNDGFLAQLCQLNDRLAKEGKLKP
# BioA inh-2: Mtb BioA enzyme inhibitors, dose response, biochemical, plate reader, cherry-pick samples, set 03; shares compounds with BioA inh-1; purified BioA enzyme; max activity, %; 310 tested, under 10 active; AID 651679, 2012;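 also: top concentration of the dilution series was 10 µM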
# HepG2 cytotox: cytotoxicity in HepG2 cells, dose response, cytotoxicity control, cell-based, plate reader, cherry-pick, two tests; shares compounds with BioA inh-1; max activity, %; 310 tested, under 10 active; AID 651898, 2012
# 3T3 cytotox 5: cytotoxicity in NIH3T3 fibroblasts, dose response, cytotoxicity control, cell-based, plate reader, cherry-pick, two tests. shares compounds with BioA inh-1. activity change, negative = cytotoxicity, % at 26 µM. 310 tested, under 10 active
# Active calls of the source: *; ? = inconclusive; / = no result shown. Unless noted, no rule for the calls is given here.
SMILES,MazEF act,FadD28 FP inh,BioA inh-1,TcdB GH inh,Yp Topo-I inh,VHR inh abs,BioA inh-2,HepG2 cytotox,3T3 cytotox 5
CC(C)NC(=O)N(C)C[C@H]1Oc2ccc(NC(=O)CCC(F)(F)F)cc2C(=O)N([C@H](C)CO)C[C@H]1C,/,/,2,0,/,/,/,/,/
COc1cc(-c2nc3ccccc3nc2-c2ccc(O)c(OC)c2)ccc1O,-5,-2,51*,10,7,-8,-6,12,2
CC(=O)c1ccc(N2CCN(S(=O)(=O)c3c(C(=O)N4CCCC4)c(C)n(C)c3C)CC2)cc1,7,0,42*,1,9,2,-3,-5,13
C=C(C)n1c(=O)n(Cc2ccccc2C)c2ccccc21,-2,-3,48*,1,8,/,-10,-14,-18
COc1cc(/C=C2\SC(=S)N(Nc3ncc(C(F)(F)F)cc3Cl)C2=O)ccc1O,-88,-5,-2,/,-11,33,/,/,/
CCC(=O)N1CC2(C1)CN(CC1CCOCC1)[C@@H](CO)c1c2c2ccc(OC)cc2n1C,/,/,/,-10,/,/,/,/,/
O=C1N=C(N2CCOCC2)S/C1=C/c1cccs1,8,-1,2,/,7,9,/,/,/
NC(=O)[C@@H]1[C@H]2C(=O)O[C@H](c3ccccc3)[C@H](c3ccccc3)N2[C@H](c2ccc(O)cc2)[C@@]12C(=O)Nc1ccc(C#CC3(O)CCCCCC3)cc12,/,/,-2,1,/,/,/,/,/
C[C@@H]1CN([C@@H](C)CO)C(=O)Cc2cc(NC(=O)CCCN(C)C)ccc2O[C@H]1CN(C)C(=O)Nc1ccccc1,/,/,/,-1,/,/,/,/,/
Fc1ccc2[nH]c3c(NCCN4CCOCC4)ncnc3c2c1,7,-2,54*,/,-3,34,5,?,?
C=C(C)CN(CC)c1nc(N)c2c(N)nc3c(c2c1C#N)CC(=O)N3C12CC3CC(CC(C3)C1)C2,-21,-6,-1,/,-9,33,/,/,/
CN(CCc1ccccn1)C(=O)CCC1CCCN(C(=O)c2cscn2)C1 (stereo not given),-5,1,/,0,-5,4,/,/,/
CN1CCN(c2ncnc3c2[nH]c2ccc(F)cc23)CC1,6,0,70*,/,-10,-18,-6,-9,-5
C=CCSc1nnc(NC(=O)c2nc(SCC)ncc2Cl)s1,-1,0,/,0,-5,-20,/,/,/
O=[N+]([O-])c1ccc(C[n+]2c(-c3ccccc3)cc(-c3ccccc3)cc2-c2ccccc2)cc1,25,-2,59*,1,12,/,-4,-9,0
O=C(C1CCCC1)N1CC(=O)N2[C@H](CO)[C@H](c3ccc(C#Cc4cccc(F)c4)cc3)[C@@H]2C1,/,/,/,1,/,/,/,/,/
